Screening results as filed in PubChem.
In the library only some 1.6% were active in any assay of this set; here they are far more common.
KCNQ2 inh = blocks the rat KCNQ2 potassium channel; O88943; CHO-K1 KCNQ2, FluxOR thallium flux, 20 min; active compounds read low; B-score at 10 µM; 310,000 tested, 1.1% active;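 active = fluorescence ratio B-score at most minus 3 library SDs, with starting brightness B-score within 2 library SDs, cut at about -5.5 in these data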
KCNQ2 enhance = enhances the rat KCNQ2 potassium channel; 310,000 tested, 0.54% active; AID 2239; B-score at 10 µM; O88943; CHO-K1 KCNQ2, FluxOR thallium flux fluorescence; active compounds read high;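 active = fluorescence ratio B-score at least 3 SD of library B-scores, with initial fluorescence B-score within 3 of them, cut at about 5.3 in these data; same plate scores as AID 2156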;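 also: B-score of peak minus minimum over baseline fluorescence ratio after K+ and Tl+ stimulus; positive B-score means potentiation of KCNQ2 with more thallium influx and brighter signal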
Kir21 confirm = confirmation of mouse Kir2.1 potassium channel inhibitors | shares compounds with KCNQ2 enhance | Kir2.1-expressing cells, FluxOR thallium flux fluorescence; active compounds read low | Tl flux remaining, % of negative control (active compounds read low), % at 10 µM | 2,300 tested, 41% active | AID 2032;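 active = Primary-screen hit whose thallium flux fell at least 3 control SD below untreated wells in both duplicates, with normal baseline fluorescence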;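 also: 0% = blank wells without stimulus and 100% = stimulated no-compound controls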
HEK293 Tl flux = alters thallium flux in parental HEK293 cells, Kir2.1 counter-screen; shares compounds with KCNQ2 enhance; FluxOR thallium flux fluorescence; 0% = unstimulated blank wells; FluxOR signal as % of negative control (100 = no effect), % at 10 µM; 2,300 tested, 19% active; AID 2105;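 active = dye signal at least 3 control SD above or below untreated wells in both duplicates, raw fluorescence within 3, either direction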;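 also: percent is based on the flux ratio of peak minus minimum fluorescence over baseline F0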
CHO-K1 ctr = counter-screen for KCNQ2 potentiators: effect in parental CHO-K1 cells. shares compounds with KCNQ2 enhance. FluxOR thallium flux fluorescence; zero = vehicle mean+3SD, 100% = vehicle-minus-blank window. activity increase over 3SD of controls, % at 10 µM. 1,200 tested, 43% active. AID 2282;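 active = signal rise of at least 3 SD above the untreated control mean, in both duplicate wells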;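 also: counter screen of KCNQ2 potentiator hits so any rise reflects channel-independent effects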
KCNQ1 sel pot = selectivity of KCNQ2 potentiators: effect on human KCNQ1 | shares compounds with KCNQ2 enhance | CHO KCNQ1 stable, FluxOR thallium flux fluorescence; beyond 3SD, as % of vehicle-control signal | activation over 3SD threshold, % at 10 µM | 1,200 tested, 28% active | AID 2283;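 active = fluorescence ratio rise of at least 3 SD of vehicle wells above their mean, in both replicate wells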;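 also: 0% = vehicle mean plus 3 SD and 100% = vehicle minus unstimulated blank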
KCNQ2 pot conf = confirmation of rat KCNQ2 potassium channel potentiators; potentiation, less the hit threshold, % at 10 µM; shares compounds with KCNQ2 enhance; 1,200 tested, 68% active; CHO-KCNQ2 cells, FluxOR thallium flux fluorescence;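 active = fluorescence ratio rising 3 SD or more over the vehicle control mean in both replicates, plus primary screen hit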;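 also: peak minus minimum thallium fluorescence divided by baseline after K/Tl stimulus; 0% = vehicle mean plus 3 SD and 100% = vehicle minus unstimulated blank difference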
Kir21 spec = selectivity of KCNQ2 potentiators: effect on mouse Kir2.1. 1,200 tested, 2% active. HEK293 Kir2.1, FluxOR thallium flux fluorescence. activity over 3SD threshold, % at 10 µM. shares compounds with KCNQ2 enhance. AID 2345;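 active = fluorescence ratio rise of at least 3 SD above the vehicle-control mean, seen in both replicates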;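 also: 0% = vehicle mean plus 3 SD and 100% = vehicle minus no-stimulus blank window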
KCNQ2 W236L MoA = KCNQ2 potentiators acting on retigabine-insensitive rat KCNQ2 W236L mutant | AID 2558 | shares compounds with KCNQ2 enhance | CHO KCNQ2-W236L, automated patch clamp current | current increase over 3SD of negative controls (%), active compounds read high, % at 25 µM | 940 tested, 10% active;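 active = current increase at least 3 SD of the untreated controls above them in both duplicate recordings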
Target sequence (O88943 whole entry W236L, looked up): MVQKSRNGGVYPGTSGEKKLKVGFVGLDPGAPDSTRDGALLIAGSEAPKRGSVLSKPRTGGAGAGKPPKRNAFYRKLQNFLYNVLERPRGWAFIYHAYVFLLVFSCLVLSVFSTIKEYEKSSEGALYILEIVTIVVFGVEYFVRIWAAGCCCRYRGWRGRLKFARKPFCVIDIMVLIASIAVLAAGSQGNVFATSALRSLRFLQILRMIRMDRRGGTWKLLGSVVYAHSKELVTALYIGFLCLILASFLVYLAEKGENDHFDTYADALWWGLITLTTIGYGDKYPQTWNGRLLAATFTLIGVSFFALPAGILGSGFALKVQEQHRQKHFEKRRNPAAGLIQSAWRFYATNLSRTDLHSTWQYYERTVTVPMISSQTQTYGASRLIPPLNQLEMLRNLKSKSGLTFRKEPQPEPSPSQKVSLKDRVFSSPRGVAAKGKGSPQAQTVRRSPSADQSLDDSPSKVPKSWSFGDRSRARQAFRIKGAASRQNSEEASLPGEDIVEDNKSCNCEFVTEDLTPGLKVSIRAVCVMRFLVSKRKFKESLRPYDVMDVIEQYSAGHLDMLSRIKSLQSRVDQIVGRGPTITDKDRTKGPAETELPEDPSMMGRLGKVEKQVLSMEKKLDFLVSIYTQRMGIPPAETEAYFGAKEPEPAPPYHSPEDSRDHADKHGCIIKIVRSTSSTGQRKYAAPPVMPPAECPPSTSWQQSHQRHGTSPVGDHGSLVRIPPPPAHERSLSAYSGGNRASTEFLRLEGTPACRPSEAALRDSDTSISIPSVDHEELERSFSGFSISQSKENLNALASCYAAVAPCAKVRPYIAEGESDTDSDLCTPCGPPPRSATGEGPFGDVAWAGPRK
* = called active by the depositor; i = inactive; x = not tested or not shown.

SMILES	KCNQ2 inh	KCNQ2 enhance	Kir21 confirm	HEK293 Tl flux	others
Cc1noc(C)c1CSc1nc2ccccc2n1CCc1ccccc1	-6*	-6	65.5%*	i
C[C@]12CCC3c4ccc(OCC(=O)O)cc4CCC3C1CCC2=O (stereo not given in full)	i	x	x	x
O=C(CC1SC(N2CCCC2)=NC1=O)Nc1ccc(C(=O)Nc2ncccc2O)cc1 (stereo not given)	i	x	x	x
CCn1c(SCc2ccccc2Cl)nc2nc3c(cc2c1=O)CCCC3	i	x	x	x
COc1ccc2ccccc2c1CNC(C)CCc1ccccc1 (stereo not given)	i	x	40.5%*	i
CN(Cc1cnn(C)c1)C(=O)C1CCC(=O)N(Cc2ccc(Cl)cc2)C1 (stereo not given)	i	x	x	x
CCCOc1ccc(OCCOCCN2CCc3ccccc3C2)cc1	i	0.21	60.5%*	i
Cc1onc(-c2ccccc2)c1CNS(=O)(=O)c1cccc(Br)c1	i	0.46	52.0%*	i
COc1ccc(-c2cc(C(=O)N3CCC3)c3ccccc3n2)cc1OC	i	1.16	x	x
CCCCCC(O)(c1ccc(OC)cc1)C(CN1CCOCC1)c1ccccc1 (stereo not given)	i	6.22*	i	i	CHO-K1 ctr=62.1*;KCNQ1 sel pot=-13.4;KCNQ2 pot conf=-1.5;Kir21 spec=-29.4;KCNQ2 W236L MoA=i
CCN(CC)C(=O)CC(c1ccccc1)c1ccco1 (stereo not given)	i	x	x	x
Cc1nnc(C)n1/N=C/c1cc(Br)cc(Br)c1O	i	10.9*	i	i	CHO-K1 ctr=-23.2;KCNQ1 sel pot=41.3*;KCNQ2 pot conf=17.1*;Kir21 spec=-29.9;KCNQ2 W236L MoA=i
O=C(CCc1ccccn1)N1CCCC(N2CCN(c3ccc(F)cc3)CC2)C1 (stereo not given)	i	x	x	x
CN(C)CCCN(C(=O)c1ccc(Br)s1)c1nc2cc3c(cc2s1)OCCO3	i	x	i	i
CCCCCCCCCCOC(=O)Cn1c(COc2ccccc2OC)[n+](C)c2ccccc21	i	x	i	i
CC1CC(C)C[N+](=C2C=C(N3CCCC3)CC(C)(C)C2)C1 (stereo not given)	i	x	i	i
COc1ccc(CCNc2cc(C)nc3c(-c4ccccc4)cnn23)cc1OC	i	x	x	x
CCCNC(=O)c1nnsc1S(=O)c1ccc(Cl)cc1 (stereo not given)	-6.84*	-6.84	73.5%*	i
O=C(COC(=O)C1CC(=O)N(Cc2ccco2)C1)c1ccc(OC(=O)c2ccccc2)cc1 (stereo not given)	i	0.01	i	i
COc1ccc(C)cc1Nc1n[n+](-c2ccccc2)c(-c2ccc(C(=O)O)cc2)s1	i	0.64	x	x
COc1cc2ccc(=O)oc2c(CC=C(C)C)c1OC	i	0.11	x	x
COc1cc(NC(=O)c2ccccc2)cc(OC)c1	i	16.6*	i	i	CHO-K1 ctr=-15.9;KCNQ1 sel pot=-11.7;KCNQ2 pot conf=30.1*;Kir21 spec=-34.5;KCNQ2 W236L MoA=i
O=c1[nH]cnc2scc(-c3ccc(-c4ccccc4)cc3)c12	i	x	x	x
O=c1cc(-c2ccccc2)cc(-c2ccccc2)n1O	i	6.64*	i	333.5%*	CHO-K1 ctr=-12.1;KCNQ1 sel pot=96.6*;KCNQ2 pot conf=13.5*;Kir21 spec=-17.9;KCNQ2 W236L MoA=i
Cc1cccc(N2CCN(C(=S)Nc3ccc4nc5n(c(=O)c4c3)CCCCC5)CC2)c1C	i	x	x	x
SMILES	KCNQ2 inh	KCNQ2 enhance	Kir21 confirm	HEK293 Tl flux	others
CC(=O)c1cc(-c2ccc(F)cc2)n(CCC(=O)Nc2cccc(C)n2)c1C	i	1.71	x	x
OCc1cccc[n+]1Cc1ccccc1	i	0.24	x	x
CCc1ccc(C(C)NC(=O)/C=C/c2ccc(Br)cc2)cc1 (stereo not given)	i	8.72*	i	i	CHO-K1 ctr=-15.2;KCNQ1 sel pot=-15.4;KCNQ2 pot conf=23.8*;Kir21 spec=-27.5;KCNQ2 W236L MoA=i
O=S(=O)(/N=C(/Nc1ccc(F)cc1F)c1ccccc1)c1ccc(Br)cc1	i	x	x	x
COc1cc(C)c(COc2ncnc3ccccc23)cc1OC	i	x	x	x
O=S(=O)(c1ccccc1)N1CCCc2ccccc21	i	x	64.0%*	i
CC(=O)c1ccc(N2CCN(S(=O)(=O)c3c(C)[nH]c(C)c3C(=O)N3CCCCC3)CC2)cc1	i	0.53	x	x
O=C(Cc1ccccc1)NN1C(=O)/C(=C/c2ccccc2C(=O)O)SC1=S	i	2	x	x
Cn1ncc([N+](=O)[O-])c1C(=O)NC1CCCCC1	i	0.15	x	x
Cc1ccc(N(C(=O)CNC(=O)c2ccco2)C(C(=O)NC2CCCC2)c2ccncc2)cc1C (stereo not given)	i	x	x	x
CC1CCN(CC(=O)N2c3ccccc3CC2C)CC1 (stereo not given)	i	0.66	x	x
CN(C)C(CNC(=O)c1cccc(S(=O)(=O)NCc2ccccc2)c1)c1ccco1 (stereo not given)	i	x	x	x
CCC1(C)Cc2c(sc3nc(SC)[nH]c(=S)c23)CO1 (stereo not given)	i	15.5*	i	456.5%*	CHO-K1 ctr=-15.9;KCNQ1 sel pot=32.0*;KCNQ2 pot conf=81.9*;Kir21 spec=0.1*;KCNQ2 W236L MoA=i
CN1CCN(c2ccccc2NC(=O)c2ccc(F)cc2)CC1	i	0.74	x	x
CC(C)OC(=O)CSc1nnc(CNc2cccc(Cl)c2)n1C	i	0.01	x	x
O=C(O)CN(CCc1ccccc1)S(=O)(=O)c1ccccc1	i	x	x	x
O=C(N1CCOCC1)N1c2ccccc2Sc2ccccc21	i	x	x	x
Cc1ccc(CN2CCCN(Cc3cc(C)ccc3C)S2(=O)=O)cc1	i	7.33*	i	i	CHO-K1 ctr=-26.0;KCNQ1 sel pot=-20.2;KCNQ2 pot conf=-22.1;Kir21 spec=-27.1
CC(NC(=O)/C=C/c1ccccc1)c1ccccc1 (stereo not given)	i	16.8*	i	i	CHO-K1 ctr=2.8*;KCNQ1 sel pot=19.7*;KCNQ2 pot conf=29.6*;Kir21 spec=-10.1;KCNQ2 W236L MoA=i
Cc1ccc(C(C)C)c(OCCCCN2CCNCC2)c1	i	0.18	44.0%*	i
CCc1cc2c(CN(C)Cc3ccccc3F)cc(=O)oc2cc1O	i	x	i	i
N#Cc1c(NCCCO)nc(-c2ccco2)c2c1CCCC2	i	0.3	x	x
CCOc1ccccc1/C=C/c1onc(C)c1S(=O)(=O)N1CCC(C(=O)NC(C)(C)C)CC1	i	x	x	x
O=C(C1=C(O)C(=O)N(CCCn2ccnc2)C1c1cccc(Br)c1)c1ccco1 (stereo not given)	i	0.03	x	x
Cc1cccc(C(=O)Oc2ccc3ccc(O)cc3c2)c1	i	x	x	x
O=C(O)c1ccc2nc(-c3ccco3)c(-c3ccco3)nc2c1	i	x	x	x
C[C@@H](C(=O)NCC1CC1)[C@@H]1C[C@@]1(C)[C@@H](NC(=O)OCc1ccccc1)c1ccccc1	i	x	x	x
CN1CCN(CCCN2c3ccccc3Sc3ccc(Cl)cc32)CC1	-9.13*	-9.13	13.5%*	i
